# Screening data (PubChem)
# Anthrax LF inh2: blocks Bacillus anthracis lethal factor protease; multiplex microsphere protease cleavage assay, LF; inhibition, % at 10 µM; actives 0.12% (n = 360,000); AID 588501; note: plate controls were buffer without enzyme for full effect and enzyme alone for no effect
# Target sequence (P15917 whole entry, looked up): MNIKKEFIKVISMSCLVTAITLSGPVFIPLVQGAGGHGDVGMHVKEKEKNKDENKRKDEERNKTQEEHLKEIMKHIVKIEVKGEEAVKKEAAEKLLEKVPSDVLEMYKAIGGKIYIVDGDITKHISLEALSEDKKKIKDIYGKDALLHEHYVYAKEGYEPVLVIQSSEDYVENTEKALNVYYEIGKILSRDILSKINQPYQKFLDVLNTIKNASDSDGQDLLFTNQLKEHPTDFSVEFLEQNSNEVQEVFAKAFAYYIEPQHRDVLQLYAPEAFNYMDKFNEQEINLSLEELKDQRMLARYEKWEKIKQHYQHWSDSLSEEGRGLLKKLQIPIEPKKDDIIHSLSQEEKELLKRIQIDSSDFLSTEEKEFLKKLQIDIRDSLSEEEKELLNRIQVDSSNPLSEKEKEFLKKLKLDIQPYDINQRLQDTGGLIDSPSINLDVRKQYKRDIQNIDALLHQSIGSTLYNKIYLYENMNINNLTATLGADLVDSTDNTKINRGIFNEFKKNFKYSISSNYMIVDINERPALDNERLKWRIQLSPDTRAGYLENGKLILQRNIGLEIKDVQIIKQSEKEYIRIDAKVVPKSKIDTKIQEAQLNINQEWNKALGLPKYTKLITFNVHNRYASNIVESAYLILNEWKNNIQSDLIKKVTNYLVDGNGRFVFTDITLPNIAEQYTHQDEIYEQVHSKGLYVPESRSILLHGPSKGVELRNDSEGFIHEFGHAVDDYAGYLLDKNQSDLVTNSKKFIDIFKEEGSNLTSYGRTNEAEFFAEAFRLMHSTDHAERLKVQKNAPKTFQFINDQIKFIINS
# BoNT-F LC inh: blocks Botulinum neurotoxin F light chain protease; AID 588497; inhibition, % at 10 µM; actives 0.22% (n = 360,000); Multiplex microsphere protease cleavage assay, flow cytometry; in the data active = inhibition above about 35%, passing the limit was not always enough; inconclusive = no clear call, values can overlap the other calls; note: plate controls were buffer without enzyme for full effect and enzyme alone for no effect
# BJeLR viability: BJeLR cell viability loss | actives 0.17% (n = 300,000) | inhibition, % (concentration not given with the values) | BJeLR (HRASV12) viability, CellTiter-Glo ATP luminescence, 48 h; in the data active = inhibition above about 50%; inconclusive = no clear call, values can overlap the other calls
# Autofluor counter: compound fluorescence in toxin protease inhibitor counterscreen. fluorescence intensity (concentration not given with the values). compound autofluorescence counterscreen, microsphere flow cytometry; stronger effect = higher value. actives 3.1% (n = 360,000). AID 624483; in the data active = fluorescence intensity above about 16000; inconclusive = no clear call, values can overlap the other calls
# BoNT-A LC inh2: BoNT A light chain protease inhibition. multiplex microsphere protease substrate cleavage, flow cytometry. inhibition, % at 10 µM. actives 0.17% (n = 360,000). AID 588499; note: plate controls were buffer without enzyme for full effect and enzyme alone for no effect
# BoNT-A LC CP1: blocks botulinum neurotoxin A light chain protease | shares compounds with BoNT-F LC inh | multiplex microsphere protease assay, flow cytometry | inhibition, % at 10 µM | actives 3% (n = 720) | AID 602139; in the data active = inhibition above about 32%
# BoNTF LC inh 1: blocks botulinum neurotoxin F light chain protease; AID 602140; inhibition, % at 10 µM; multiplex microsphere protease cleavage assay, flow cytometry; shares compounds with BoNT-F LC inh; 720 tested, under 10 active; call rule not given here
# LF protease CP1: Bacillus anthracis lethal factor protease inhibition; 720 tested, under 10 active; inhibition, % at 10 µM; multiplex microsphere protease cleavage assay, LF; shares compounds with BoNT-F LC inh; call rule not given here
# * = called active by the depositor; ? = inconclusive; / = no result given; + = active, no number. Compounds with a hit are over-represented: about 3.5% of the library has one in this group of screens. Cut-off read from the data, not from the text of the source, unless noted: active = inhibition above about 30%; inconclusive = no clear call, values can overlap the other calls; inactive = below that.
SMILES,Anthrax LF inh2,BoNT-F LC inh,BJeLR viability,Autofluor counter,BoNT-A LC inh2,BoNT-A LC CP1,BoNTF LC inh 1,LF protease CP1
COc1ccc(CNC(=O)CN(C(=O)CCC(=O)Nc2ccccn2)c2cc(C)ccc2C)cc1,31.6*,-6.8,0.3,3145,-1.7,0.7,-4.1,4.8
COc1ccc(S(=O)(=O)NC(C)C(=O)N2CCCC2)cc1Cl (configuration not stated),30.9*,?,6.5,3107,2.5,0.3,16.4,-2.0
N#CCSc1ncccc1-c1nc2ccccc2[nH]1,-0.7,-7.1,-11.5,4605,1.4,/,/,/
O=C(Cn1cnc2nc3n(c2c1=O)CCC3)NCc1ccccc1,0.5,-2.9,-11.5,2331,-0.4,/,/,/
O=C(Oc1c(Cl)cc(Cl)c2ccccc12)N1CCCC1,-3.7,2.1,10.4,22642*,0.0,/,/,/
CN(/N=C/c1cccnc1)C1=NS(=O)(=O)c2ccccc21,-2.8,-0.3,-9.7,2369,0.2,/,/,/
Nc1ccn([C@@H]2O[C@H](C(=O)NCc3ccc4c(c3)OCO4)[C@@H](O)[C@H]2O)c(=O)n1,-13.5,-12.3,/,5534,-0.9,/,/,/
Cc1ccc(C(=O)NCCCCNC(=O)c2ccc(C)o2)o1,-1.5,1.0,-7.5,2957,-0.1,/,/,/
COc1ccc(Cn2c(=O)[nH]c3cc(OC)c(OC)cc3c2=O)cc1,-9.0,35.9*,-1.7,3925,4.1,-0.3,1.2,-2.0
CCn1cc(C(=O)NCc2ccccc2Cl)cn1,2.3,40.0*,-4.8,2098,4.5,1.2,3.4,1.2
CCCCOc1ccc(C(=O)N2CCN(c3ccc(N4CCOCC4)nn3)CC2)cc1,23.3,59.2*,4.2,?,7.9,1.0,-2.6,2.0
O=S(=O)(Nc1cccc2ccccc12)c1ccccc1,-7.3,17.7,2.4,4537,0.4,/,/,/
CC(C)n1c2ccccc2c2nc3ccccc3nc21,27.1,2.4,3.8,4635,54.8*,24.7,2.7,11.8
O=P(Nc1ccccc1)(Nc1ccccc1)Oc1ccccc1,-1.6,-0.6,0.3,2072,0.5,/,/,/
Cc1ccc2nc3c(cc2c1)c(NC(=O)C(C)(C)C)nn3CC(C)C,49.1*,15.3,-6.1,2974,2.3,0.7,2.3,0.5
CN(C)C(CNC(C(=O)Nc1ccc(F)cc1)c1ccccc1)c1ccccc1 (configuration not stated),-6.6,-27.0,-9.1,3995,2.0,/,/,/
CC(C)CN(CC(C)C)C(=O)C1C2c3ccccc3C(c3ccccc32)C1C(=O)O (configuration not stated),1.0,-0.5,/,3309,0.4,/,/,/
CN(Cc1ccccc1)c1ccc(C(CC(N)=O)NC(=O)c2ccccc2)cc1[N+](=O)[O-] (configuration not stated),2.3,-3.7,-1.4,3153,-0.7,/,/,/
O=C1C2ON(c3ccccc3)C(c3ccncc3)C2C(=O)N1c1ccc(N2CCOCC2)cc1 (configuration not stated),-7.4,-0.7,-1.7,4223,0.1,/,/,/
CCn1c(SCC(N)=O)nnc1-c1cc2c(C)nn(-c3ccccc3)c2s1,-0.8,1.5,-1.7,23213*,1.5,/,/,/
COc1ccc(Cc2nnc(SCC(=O)Nc3ccccc3C)n(N)c2=O)cc1,-4.7,3.6,4.8,?,1.2,/,/,/
COc1ccc(OC)c(-c2nc3cc4ccccc4cc3nc2-c2ccccc2)c1,22.2,17.2,-3.8,2721,62.5*,34.1*,7.2,26.1
CCNC(=O)N(C)c1c(CC)nc2ccc(C(=O)N3CCN(C(=O)c4ccco4)CC3)cn12,-4.2,0.5,/,3795,-0.3,/,/,/
CCC(C)NC(=O)N[C@@H](CCSC)C(=O)OC (some centres not stated),1.1,-4.0,-1.4,10858,-0.6,/,/,/
Clc1cccc(Cl)c1-c1noc(CN2CCOCC2)n1,36.1*,?,-10.6,4349,?,-0.2,-1.3,-2.8
SMILES,Anthrax LF inh2,BoNT-F LC inh,BJeLR viability,Autofluor counter,BoNT-A LC inh2,BoNT-A LC CP1,BoNTF LC inh 1,LF protease CP1
CC(C)OCCCNC(=O)[C@H]1N2C(=O)c3ccccc3C2SC1(C)C (some centres not stated),5.9,-7.8,-2.2,3116,1.0,/,/,/
O=C1CSc2cc(Cl)ccc2N1,-3.3,-3.7,/,3972,-0.1,/,/,/
C[C@@H]1CN([C@H](C)CO)S(=O)(=O)c2ccc(C#CCN(C)C)cc2O[C@@H]1CN(C)Cc1ccccc1F,-4.2,-7.0,/,3810,0.7,/,/,/
COc1ccc(-c2nnc(SCC(=O)Nc3ccc(C(=O)O)cc3)n2-c2ccc(Cl)cc2)cc1,28.4,10.0,-2.6,3869,0.3,0.5,0.1,-2.3
Cc1cc(OCC(=O)O)c2c3c(c(=O)oc2c1)CCCC3,-3.0,-8.9,9.7,3526,-0.3,/,/,/
Cc1cc(C)nc(CCNC(=O)CC2C(=O)NCCN2Cc2ccccc2)n1 (configuration not stated),-0.7,1.2,0.4,5834,0.0,/,/,/
COc1ccc(C(CNC(=O)c2cccc(S(=O)(=O)Nc3ccccc3OC)c2)N2CCCC2)cc1 (configuration not stated),4.0,36.9*,-2.1,11267,1.2,-9.9,-2.3,-3.6
CCN(CC(=O)NCc1ccc(F)cc1)C(=O)COc1ccccc1[N+](=O)[O-],-5.1,3.1,/,3912,-0.2,/,/,/
CCc1ccc(C(=O)CN2C(=O)C(C)N(c3ccc(C)cc3)C2=O)cc1 (configuration not stated),-0.3,49.9*,-4.6,2666,4.1,-0.1,-0.7,-4.0
CCOC(=O)c1ccc(N=Cc2c(O)n(-c3ccc(OC)cc3)c(=S)[nH]c2=O)cc1,-0.8,-2.0,-10.5,3437,-0.5,/,/,/
Cn1nc(CC(=O)NC2CCCCC2)c2ccccc2c1=O,-1.6,-3.1,6.3,23933*,-1.7,/,/,/
Cc1ccc(C(=O)OCC(=O)NC2CC2)cc1S(=O)(=O)N1CCOCC1,-11.8,3.3,/,3902,-0.1,/,/,/
Cc1cccc(-n2ncc3c(NCc4ccccc4)ncnc32)c1,0.6,7.3,14.9,5721,-0.3,/,/,/
O=C(c1ccc2c3n(nc2c1)-c1ccc(Cl)cc1CO3)N1CCOCC1,-1.8,1.2,10.6,4020,-0.3,/,/,/
COc1cc(C)c(CN2CCN(c3ccccc3)CC2)cc1C,-2.3,-9.4,-7.4,17583*,-3.5,/,/,/
Cc1cc(C)n(CC(O)Cn2c(C)c(C)c3ccccc32)n1 (configuration not stated),7.1,34.7*,-3.1,4825,3.8,-0.3,-1.6,3.5
CC(C)c1ccc(OCC(=O)Nc2ccncc2)cc1,14.8,42.8*,-0.5,3498,1.1,-1.5,-1.4,4.9
Cc1ccc(C)c(Nc2nc(-c3ccncc3)nc3ccccc23)c1,-2.4,41.6*,-1.1,3520,0.4,-1.8,-0.4,-2.7
O=C(Nc1ccc(Nc2ccccc2)cc1)c1c(F)c(F)c(F)c(F)c1F,39.6*,-12.2,-4.9,3173,-3.7,0.0,-6.9,0.9
CCC(C)(C)n1nnnc1C(c1cc2ccc(OC)cc2[nH]c1=O)N1CCCCC1 (configuration not stated),-5.6,2.6,-4.8,10987,2.2,-1.9,-0.1,-4.8
COc1ccc(S(=O)(=O)NCC2CCCO2)cc1Cl (configuration not stated),-11.8,35.4*,-1.3,2925,-1.3,-0.9,-3.5,-1.7
COc1ccc2c(C(=O)CN3CCSCC3)c[nH]c2c1,2.2,4.5,-1.5,6542,1.7,/,/,/
